We go through 38 sequences from the OligoGym collection.
Further: reference of the scale not given here.

One test addresses ESR2. Nature of the test: pooled miR-30 sensor sort-seq; sequence = guide strand. To be noted: shRNA.
As to TAATTCATCACAGCAGGGCTAT, the sensor-assay potency score (higher = more potent) is -0.611.

In the case of TTCCAAGTTAGTGACATTGCTG, the sensor-assay potency score (higher = more potent) was -0.291.

TACCCACATCTCTCTCTCCGGG: the sensor-assay potency score (higher = more potent) is -0.444.

As for TACAGATGTGATAACTGGCGAT, the sensor-assay potency score (higher = more potent) is -0.498.

With TTGAGCGCCACATCAGCCCCAT, the sensor-assay potency score (higher = more potent) was -0.177.

Regarding TTGTCGGCCAACTTGGTCAGGG, the sensor-assay potency score (higher = more potent) is -0.443.

As for TAGCTGGACAAATATAATCATT, the sensor-assay potency score (higher = more potent) is -1.44.

On to TAATCGCTGCAGACAGCGCAGA, for which the sensor-assay potency score (higher = more potent) was -1.17.

Regarding TTTTTATCGATTGTACACTGAT, the sensor-assay potency score (higher = more potent) is -0.36.

As for TATCGATTGTACACTGATTTGT, the sensor-assay potency score (higher = more potent) was -0.431.

As for TTTAACTCTCGAAACCTTGAAG, the sensor-assay potency score (higher = more potent) was -0.511.

On to AAATATAATCATTATGTCCTTG, for which the sensor-assay potency score (higher = more potent) was -0.156.

For TTTTCTGCCCTCGCATGCCTGA, the sensor-assay potency score (higher = more potent) was -0.946.

As to ATCATTAACACCTCCATCCAAC, the sensor-assay potency score (higher = more potent) is -1.05.

ATCATGTGTACCAACTCCTTGT: the sensor-assay potency score (higher = more potent) is -0.273.

TTGTACACTGATTTGTAGCTGG yielded a sensor-assay potency score (higher = more potent) of 0.245.

A further test has as its target ETFA. The test is described as above. Conditions: shRNA.
For TAATTGAACTGCTTCTGAGTTG, the sensor-assay potency score (higher = more potent) is -0.401.

As to TTGATGCCTTTTCTGAACTGGC, the sensor-assay potency score (higher = more potent) is -0.864.

In the case of TTGATTGCAATGATGTCAGAAA, the sensor-assay potency score (higher = more potent) was -0.689.

As to TGTGTAATTGAACTGCTTCTGA, the sensor-assay potency score (higher = more potent) came out at 0.237.

As to TTAGCTCTGGTCGATCACTTTT, the sensor-assay potency score (higher = more potent) was -1.24.

Regarding TCTTGCTGTCTTTCATCCCAGC, the sensor-assay potency score (higher = more potent) is -0.987.

As to TATTCCATAATCTGCCACTTGG, the sensor-assay potency score (higher = more potent) is -0.476.

On to TTTCTGAACTGGCACTACCGCC, for which the sensor-assay potency score (higher = more potent) was -0.966.

In the case of TTTCTGGTCAAGCCACTCTGAT, the sensor-assay potency score (higher = more potent) was -1.17.

Consider TTTACAGAGATCTTGTGCCACC, for which the sensor-assay potency score (higher = more potent) was -0.57.

As for TGTAATTGAACTGCTTCTGAGT, the sensor-assay potency score (higher = more potent) is -0.4.

Sequence TATAATACCCACAAATATCTGT showed a sensor-assay potency score (higher = more potent) of 0.241.

The sequence TTTCACTTTCTCATCACACTTC returned a sensor-assay potency score (higher = more potent) of 0.639.

Turning to TAAATAGTTCTCACAAATGTGT, the sensor-assay potency score (higher = more potent) was -0.288.

For TAGTTCTCACAAATGTGTCAGG, the sensor-assay potency score (higher = more potent) is -0.609.

As for TGAACTGCTTCTGAGTTGCCAA, the sensor-assay potency score (higher = more potent) was -0.648.

With TTATGAAATGTAGCTCTCCATG, the sensor-assay potency score (higher = more potent) is -1.39.

Turning to TAGCTCTGGTCGATCACTTTTT, the sensor-assay potency score (higher = more potent) is -1.

With TAAATCTGCAACTATTCCATAA, the sensor-assay potency score (higher = more potent) is -0.957.

In the case of TCCAACTTGCATGTCATTGGGA, the sensor-assay potency score (higher = more potent) is -0.493.

As to TTCTCATCACACTTCACTGTAC, the sensor-assay potency score (higher = more potent) is -0.442.

TTTCTCATCACACTTCACTGTA gave a sensor-assay potency score (higher = more potent) of 0.00115.
